Among all 69,000 compounds or so, about 8,600 (12%) showed an effect of 50% or more. The full list was thinned out, with strong results kept by preference.
system: Plasmodium berghei; test: Screen against P. berghei liver stage (PbLuc), transformed with Luciferase, at 10uM; assay type: functional, HepG2; conditions: tested at 10 uM

Q: With `CN(CCOc1cccc(CN)c1)C1CCOCC1` as the compound, how does the INHIBITION read?
A: 0%

Q: `COc1c(C)cnc(CN2CCCCC2Cn2nc(C)nc2C)c1C` (stereo not given) was tested. Which INHIBITION did it give?
A: 6.14%

Q: Which INHIBITION does the source give for `COc1c(Br)cccc1CCNC(=O)c1ncoc1C` here?
A: -53.1%

Q: For `CSc1ccccc1NC(=O)c1ccc(N2CCOCC2)nn1`, which INHIBITION is on record?
A: -117%

Q: How did the INHIBITION turn out when `CC1CCN(CCCNC(=O)C2CCCCC2)CC1` was run?
A: -32.3%

Q: How did the INHIBITION turn out when `Cc1cc(C(=O)NCCN2CCCCC2)nn1C(C)(C)C` was run?
A: -22.3%

Q: `CC(NCc1c(C(C)C)nn(C)c1N(C)C)C(=O)NC1CCCC1` (stereo not given) was tested. Which INHIBITION did it give?
A: -5.94%

Q: How did the INHIBITION turn out when `COc1cccc(-c2cc(C3=NC(=CN4CCN(C)CC4)NO3)[nH]n2)c1` was run?
A: 33.1%

Q: For `Cc1ccc(S(=O)(=O)NC(=O)CCc2ccco2)cc1N(C)C`, which INHIBITION is on record?
A: -18.9%

Q: With `Cc1cc(C(=O)N2CCCC(c3nc(C)no3)C2)on1` (stereo not given) as the compound, how does the INHIBITION read?
A: 20%

Q: For `Cc1nc(CN2CCC3(CCN(Cc4nccn4C)CC3)C2=O)cs1`, which INHIBITION is on record?
A: -11.2%

Q: For `COc1ccc2c(c1)C1(CCN(Cc3ccccn3)CC1)N(C)CC2`, which INHIBITION is on record?
A: -73.3%

Q: How did the INHIBITION turn out when `CNC(=O)c1cnc(/C=C/c2ccc(OC)c(O)c2)s1` was run?
A: 40.1%

Q: `O=C(NCCC1COc2ccccc2O1)c1ccc(-c2cn[nH]c2)nc1` (stereo not given) was tested. Which INHIBITION did it give?
A: 48.9%

Q: How did the INHIBITION turn out when `CC(C)c1nnc(NC(=O)c2cccc(OCC(F)(F)F)n2)[nH]1` was run?
A: -38.6%

Q: `CCN(Cc1nc(COC)no1)C(=O)CCNC(=O)c1ccccc1F` was tested. Which INHIBITION did it give?
A: 58.1%

Q: For `Cc1cc(NC(=O)c2ccc(F)cc2Br)n(C)n1`, which INHIBITION is on record?
A: -18.5%

Q: With `CN(CCO)c1ncc(-c2ccc(NC(=O)[C@@H]3CCCCN3)cc2)cn1` as the compound, how does the INHIBITION read?
A: -4.82%

Q: How did the INHIBITION turn out when `Cc1ccc(C(C(=O)NCc2n[nH]c(N)n2)N(C)C)cc1` (stereo not given) was run?
A: 19.5%

Q: For `COc1ccc(C(C)Nc2nc3c(C)nn(C)c3c(=O)n2C)cc1` (stereo not given), which INHIBITION is on record?
A: -45.2%

Q: With `Cc1nnc(NC(=O)CN2CCc3nn(C)c(=O)cc3C2)s1` as the compound, how does the INHIBITION read?
A: 62.9%

Q: Which INHIBITION does the source give for `Cc1cs/c(=N/C(=O)c2csc(NCC(C)C)n2)[nH]1` here?
A: 90.8%

Q: Which INHIBITION does the source give for `Cc1csc(N2CCN(C(=O)c3cc(C4CC4)[nH]n3)CC2)n1` here?
A: 12%

Q: How did the INHIBITION turn out when `Cc1ncc(CN2CCC(c3nc4cc(Cl)ccc4o3)CC2)s1` was run?
A: 83.3%

Q: How did the INHIBITION turn out when `CC(C)n1cc(C(=O)N2CCC(n3cc(C(C)(C)C)nn3)CC2)cn1` was run?
A: 29.8%

Q: Which INHIBITION does the source give for `NC(=O)N1CCC2(CC1)CN(c1ccsc1)C(=O)CO2` here?
A: 54.6%

Q: `O=C1CC[C@H]2[C@H](CCN2c2ccccn2)N1CC1CCOCC1` was tested. Which INHIBITION did it give?
A: 12.7%

Q: How did the INHIBITION turn out when `O=C(Cn1ccc2cc(Br)ccc21)NCc1ccc(C(=O)O)cc1` was run?
A: 13.5%

Q: How did the INHIBITION turn out when `CN(C)c1ccc(-c2cc(C(=O)O)cc(S(=O)(=O)NC3CC3)c2)cc1` was run?
A: 84.9%

Q: With `CN1CC2(CCN(Cc3ccoc3)CC2)COc2ccccc2S1(=O)=O` as the compound, how does the INHIBITION read?
A: 13.7%

Q: For `COc1ccc(CN2C[C@@H](N(C)Cc3ccco3)[C@H]3OCCC[C@H]32)cc1`, which INHIBITION is on record?
A: 31.8%

Q: Which INHIBITION does the source give for `Cc1ccc(CN2C[C@@H]3CCCO[C@@H]3[C@H](N(C)Cc3ccco3)C2)o1` here?
A: 18.5%

Q: `Cc1ncc(-c2ccnc(N[C@@H](C)CO)n2)c(C2CCCCC2)n1` was tested. Which INHIBITION did it give?
A: 47.1%

Q: With `O=C(NCCc1cnccn1)C1(N2CCCCC2)Cc2ccccc2C1` as the compound, how does the INHIBITION read?
A: 43.7%

Q: With `Cc1cc(NC(=O)c2ccc(-n3ncc(C#N)c3N)cc2)n(C)n1` as the compound, how does the INHIBITION read?
A: 11.2%

Q: For `Cc1cc(C)nc(Nc2cccc(C3CCCN(C)C3)n2)n1` (stereo not given), which INHIBITION is on record?
A: 28.4%

Q: `O=C(C1CC1)N1CCN(Cc2coc(-c3ccc(Cl)cc3)n2)CC1` was tested. Which INHIBITION did it give?
A: 76.1%

Q: For `Cc1cccnc1NCCNC(=O)[C@H]1CNC[C@@H](C(=O)N2CCCC2)C1`, which INHIBITION is on record?
A: 18.5%

Q: `CCCNC(=O)C1CCCN(Cc2ccc(-n3cncn3)c(C)c2)C1` (stereo not given) was tested. Which INHIBITION did it give?
A: -14.5%

Q: For `COCC(=O)N1CCCC2(CCN(Cc3cccc(C)n3)C2=O)C1` (stereo not given), which INHIBITION is on record?
A: 43.9%

Q: For `Clc1cc(Cl)cc(OCCN2CCC(n3cncn3)CC2)c1`, which INHIBITION is on record?
A: 62.4%

Q: How did the INHIBITION turn out when `COc1ccc(CN(Cc2cncn2C)CC2CCCO2)cc1` (stereo not given) was run?
A: 35.2%

Q: How did the INHIBITION turn out when `Cc1cc2[nH]c(=O)oc2cc1S(=O)(=O)N1CCCC(N(C)C)CC1` (stereo not given) was run?
A: 11.6%

Q: With `O=S(=O)(NC[C@]12COC[C@H]1CN(CCc1ccccc1)C2)C1CC1` as the compound, how does the INHIBITION read?
A: 24.9%

Q: For `Cn1c(CCC(=O)N2CCC3(CCCO3)CC2)nc2cccnc21`, which INHIBITION is on record?
A: 27.4%

Q: With `CCn1ccnc1C1CCN(Cc2cccc(C)n2)CC1` as the compound, how does the INHIBITION read?
A: 24.2%

Q: Which INHIBITION does the source give for `COCC(=O)N1Cc2nccn2CC(Cn2ncccc2=O)C1` (stereo not given) here?
A: 19.4%

Q: With `CC(=O)N1CCn2c(C(=O)N(C)C)cnc2C1` as the compound, how does the INHIBITION read?
A: 47.8%

Q: For `CC(NC(=O)NCCCc1n[nH]c(N)c1C#N)c1ccccc1` (stereo not given), which INHIBITION is on record?
A: 31%

Q: How did the INHIBITION turn out when `N#Cc1c(Cl)nsc1NCc1cccnc1OCC(F)(F)F` was run?
A: 88.5%

Q: With `Cc1cc(C2CCCN(C(=O)COc3cc(C)on3)C2)n[nH]1` (stereo not given) as the compound, how does the INHIBITION read?
A: -23.8%

Q: Which INHIBITION does the source give for `Cc1nc(C)c(C(C)NCc2c(C)nn(CC(C)C)c2N(C)C)s1` (stereo not given) here?
A: 50%

Q: How did the INHIBITION turn out when `CC[C@H](C)Nc1ncc(-c2cccc(NC(=O)CNC)c2)cn1` was run?
A: -21.1%

Q: How did the INHIBITION turn out when `CC(C)c1cc(C(=O)N2CCOCC2CC(=O)c2ccco2)nn1C` (stereo not given) was run?
A: -4.35%

Q: Which INHIBITION does the source give for `N#Cc1cccc(NC(=O)N[C@H](CO)Cc2ccc(O)cc2)c1` here?
A: 60.9%

Reference: ChEMBL document CHEMBL4513216, “Probing the Open Global Health Chemical Diversity Library for Multistage-Active Starting Points for Next-Generation Antimalarials” (ACS Infect Dis, 2020)
